# Values joined by “and” are separate entries in the source; they are usually repeats but may differ in a detail not shown here. Equal entries are not always repeated. Records with an inconclusive call do not appear. A call without a number means that no potency is given here. Values without a mark were called inactive. Active and inactive are the calls of the source. The call rests on the fitted dose curve; in most records, active means well fitted curve in the direction sought with a large enough effect; inconclusive means small, poorly fitted or top-dose-only effect, or another doubt; inactive means no such curve, though single readings can be large; an effect the other way counts as inactive or inconclusive.
# Tests used:
# [1] = qHTS assay to identify small molecule inhibitors of chordoma cells - UCH-1 (AID 1259355); further: nearly all actives have a fitted effect of over 55% in size; further: potency means the concentration at half of the fitted maximal effect; series mostly up to about 46 µM
# Procedure, shortened: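 A 48hr growth-inhibition format: each drug tested at 15 concentrations together with added auranofin, camptothecin, doxorubicin, rubitecan and topotecan, with cell viability quantified as CellTiter-Glo luminescence.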
# [2] = qHTS assay for cell viability of HEK293 cells (AID 743288); settings: ATP luminescence (CellTiter-Glo), 18 h; max response: hits give low values; further: nearly all actives have a fitted effect of over 50% in size; further: potency means the concentration at half of the fitted maximal effect
# Procedure, shortened: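 ATP luminescence (CellTiter-Glo) reports metabolically competent cell number after parental HEK293 cells, 2,000/well, were treated with DMSO-dissolved compounds for 18 h at 37 C; reagent incubation 30 min, room temperature.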
# [3] = qHTS assay for cell viability of the p53RE-bla HCT-116 cell line (AID 743292); further: nearly all actives have a fitted effect of over 55% in size
# Procedure, shortened: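 After plating at 4,000 cells per well and a 5 h rest at 37 C, HCT-116 cells carrying p53RE-bla received test chemicals in DMSO. Sixteen hours later at 37 C, CellTiter-Glo was added and luminescence recorded following 30 min at room temperature.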
SMILES,Potency [1],max response [2],outcome [3],Potency [2]
COc1ccc(C(=O)c2ccc(C)cc2)c(O)c1,inactive,,,
CCCCCCCCCCCCCCCCCC(=O)OC[C@@H](O)[C@H]1OC[C@H](O)[C@H]1O,inactive,-11.8%,inactive,
NCCO/C=C/[C@H](N)C(=O)O,inactive,-5.56%,inactive,
O=C(O)CC/C=C\CC[C@@H]1[C@@H](N2CCCCC2)[C@@H](O)C[C@@H]1OCc1ccc(-c2ccccc2)cc1,inactive,,,
C[C@@H]1O[C@@H]1P(=O)(O)O,inactive,,,
c1ccc2ccccc2c1,inactive,-14.2% and 4.14%,inactive,
O=P(O)(O)O,inactive,-7.47%,inactive,
O.O.O.O.O.O.O.O=S(=O)([O-])[O-].[Co+2],inactive,1.41%,inactive,
CC(C)[C@@H]1CC[C@@H](C)C[C@H]1O,inactive,-12.7%,inactive,
CC(C)CCCCCCc1ccc(O)cc1,inactive,-15.7%,inactive,
O=P(O)(O)CP(=O)(O)O,inactive,,,
CO/N=C(\C(=O)N[C@@H]1C(=O)N2C(C(=O)O)=C(C[N+]3(C)CCCC3)CS[C@H]12)c1csc(N)n1,inactive,,,
CCc1ccc(S(=O)(=O)O)cc1,inactive,,,
[O-][N+](=Nc1ccccc1)c1ccccc1,inactive,-0.626%,inactive,
ClC(Cl)Cl,inactive,-2%,inactive,
CC1CS(=O)(=O)CCN1/N=C/c1ccc([N+](=O)[O-])o1 (centres undefined),inactive,,,
C[C@H]1O[C@@H](O[C@H]2[C@@H](O)C[C@H](O[C@H]3[C@@H](O)C[C@H](O[C@H]4CC[C@@]5(C)[C@H](CC[C@@H]6[C@@H]5C[C@@H](O)[C@]5(C)[C@@H](C7=CC(=O)OC7)CC[C@]65O)C4)O[C@@H]3C)O[C@@H]2C)C[C@H](O)[C@@H]1O,355 nM (active),,,126 nM (active) and 50.1 nM (active)
CCCCC,inactive,-0.392%,inactive,
